Entries with a potency or affinity are not part of this list.
These compounds were tested on Candida albicans. Conditions: 32 ug/mL.

| Compound | Inhibition |
| --- | --- |
| Cc1ccc(C=C2CN(C(=O)OC(C)(C)C)C/C(=C\c3ccc(C)cc3C)C2=O)c(C)c1 | -1.7% |
| COc1cc2c(cc1OC)C(=O)C(=Cc1ccco1)CC2 | 36.5% |
| COc1ccc2c(c1)C(=O)C(=Cc1cccnc1Br)CC2 | 1.26% |
| COc1cc2c(cc1OC)C(=O)C(=Cc1ccoc1)CC2 | 20% |
| COc1ccc2c(c1)CCC(=Cc1ccccn1)C2=O | 0.77% |
| COc1ccc2c(c1)C(=O)C(=Cc1cncc(Br)c1)CC2 | 3.19% |
| COc1cccc2c1CCC(=Cc1ccco1)C2=O | 2.23% |
| COc1ccc2c(c1)C(=O)C(=Cc1cnccc1OC)CC2 | 2.37% |
| COc1ccc2c(c1)CCC(=Cc1cccnc1Cl)C2=O | 3.75% |
| COc1ccc2c(c1)CCC(=Cc1ccncc1)C2=O | 2.55% |
| COc1ccc2c(c1)C(=O)C(=Cc1ccoc1)CC2 | 8.42% |
| COc1ccc2c(c1)CCC(=Cc1ccco1)C2=O | 4.52% |
| COc1ccc2c(c1)C(O)C(=Cc1cccnc1Cl)CC2 (stereo unspecified) | 15% |
| COc1ccc2c(c1)CCC(=Cc1ccc(OC)nc1)C2=O | 3.72% |
| COc1cccc2c1CCC(=Cc1ccoc1)C2=O | 10.1% |
| CC(C)(C)OC(=O)N1CC(=Cc2ccoc2)C(=O)/C(=C/c2ccoc2)C1 | 14.2% |

| Compound | Inhibition |
| --- | --- |
| COc1ccc2c(c1)C(=O)C(=Cc1cccc(C=C3CCc4ccc(OC)cc4C3=O)c1)CC2 | 2.22% |
| COc1cccc2c1CCC(=Cc1cccc(C=C3CCc4c(OC)cccc4C3=O)c1)C2=O | 12.4% |
| COc1ccc2c(c1)CCC(=Cc1cccnc1)C2=O | 2.52% |
| COc1ccc2c(c1)C(=O)C(=Cc1ccccn1)CC2 | 3.51% |
| COc1ccc2c(c1)C(=O)C(=Cc1cccnc1Cl)CC2 | 6.91% |
| COc1ccc2c(c1)CCC(=Cc1cnccc1OC)C2=O | -0.18% |
| COc1ccc(/C=C/C(=O)c2ccc(OCc3ccc(Br)cc3)cc2)cc1OC | 14.1% |
| COc1ccc2c(c1)CCC(=Cc1ccoc1)C2=O | 5.64% |
| COc1ccc2c(c1)C(=O)C(=Cc1ccco1)CC2 | 6.5% |
| CC(C)(C)OC(=O)N1CC(=Cc2ccco2)C(=O)/C(=C/c2ccco2)C1 | 19.9% |
| COc1ccc2c(c1)C(=O)C(=Cc1cccnc1OC)CC2 | 2.73% |
| COc1ccc2c(c1)CCC(=Cc1cccnc1Br)C2=O | 3.93% |
| COc1ccc2c(c1)C(=O)C(=Cc1cccnc1)CC2 | 3.76% |
| COc1ccc2c(c1)C(=O)C(=Cc1cccnc1Cl)CC2.Cl | 3.54% |
| COc1ccc2c(c1)CCC(=Cc1cncc(Br)c1)C2=O | 4.95% |
